The values that follow come from article PMC5540273 (PLoS ONE, 2017).

The structures appear in SMILES notation. Several values for one entry are separate records, joined by “and”; a condition that tells them apart may be missing. Identical values can stand only once. Like-named read-outs stand apart in the source and are kept apart here.

The test system of one test is DAPK1. Particulars: concentration: 1 μM, replicates: in singlicate, n = 1.
The next test relates to DAPK2. Particulars: concentration: 1 μM, replicates: in singlicate, n = 1.
A further test deals with DAPK3. Particulars: concentration: 1 μM, replicates: in singlicate, n = 1.
A further test has as its system T1, DCAMKL1.
T1 construct: gene DCLK1
The settings on record: concentration: 1 μM, replicates: in singlicate, n = 1.

The subject of another test is T2, DCAMKL2.
T2 construct: gene DCLK2
The settings on record: concentration: 1 μM, replicates: in singlicate, n = 1.

Another test relates to T3, DCAMKL3.
T3 construct: gene DCLK3
Particulars: concentration: 1 μM, replicates: in singlicate, n = 1.

The next test has as its system DDR1. Particulars: concentration: 1 μM, replicates: in singlicate; n = 1.
The next test has as its system DDR2. Particulars: concentration: 1 μM, replicates: in singlicate, n = 1.
In the next test the test system is T4, DLK.
T4 construct: gene MAP3K12
Particulars: concentration: 1 μM, replicates: in singlicate, n = 1.

The test system of the next test is T5, DMPK2.
T5 construct: gene CDC42BPG
The settings on record: concentration: 1 μM, replicates: in singlicate, n = 1.
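Further: KINOMEscan kinase panel screen.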

With `O=C(Nc1n[nH]c2cc(-c3cccc(F)c3)ccc12)C1CC1` [SB-735464], the “%Inh” value with DAPK1 is recorded as 1%; in the test with DAPK2, 11%; in the test on DAPK3, 0%; in the test on DCAMKL1 it was 11%; in the test on DCAMKL2 it was 0%; in the test with DCAMKL3, 0%. In addition, the “%Inh” value in the test on DDR1 turned out to be 4%; in the test on DDR2, 8%; with DLK, 0%; in the test on DMPK2, 0%.

In the case of `O=c1cc(N2CCOCC2)nc2n(Cc3cccc(Cl)c3Cl)c(C3CC3)nn12` [GSK2358994], the “%Inh” value came to 26% in the test on DAPK1; 12% in the test on DAPK2; 6% with DAPK3; 0% in the test on DCAMKL1; 7% in the test with DCAMKL2; 17% in the test on DCAMKL3. Also, the “%Inh” value in the test on DDR1 worked out at 21%; in the test with DDR2, 0%; in the test on DLK, 0%; with DMPK2, 0%.

`COc1ccc(Nc2nccc(N3CCC(NC(=O)Nc4cc(C)ccc4C)C3)n2)cc1` (stereo not shown) [GSK1379741]: the “%Inh” value in the test with DAPK1 is recorded as 0%; in the test with DAPK2 it was 0%; in the test on DAPK3 it was 10%; in the test on DCAMKL1, 0%; in the test with DCAMKL2, 0%; in the test with DCAMKL3, 4%. Besides, the “%Inh” value in the test with DDR1 was 23%; with DDR2, 0%; in the test on DLK, 0%; with DMPK2, 0%.

In the case of `CSc1ccc(-c2cc3ncnc(SCC(=O)O)c3s2)cc1`, the “%Inh” value worked out at 12% with DAPK1; 0% with DAPK2; 0% with DAPK3; 0% with DCAMKL1; 15% in the test on DCAMKL2; 8% in the test on DCAMKL3. Moreover, the “%Inh” value in the test with DDR1 was 0%; in the test with DDR2 it was 8%; in the test with DLK it was 44%; with DMPK2 it was 0%.

In the case of `COCCNC(=O)c1ccc(-c2cc(C(=O)NC3CC3)cc(F)c2C)cc1` [GW868318], the “%Inh” value in the test with DAPK1 was 10%; with DAPK2 it was 0%; in the test on DAPK3, 28%; with DCAMKL1, 12%; in the test with DCAMKL2, 19%; in the test on DCAMKL3, 13%. In addition, the “%Inh” value is recorded as 21% with DDR1, 21% in the test on DDR2, 6% in the test on DLK and 0% in the test with DMPK2.

Turning to `COc1cc2ncn(-c3cc(OCc4sccc4Cl)c(C(N)=O)s3)c2cc1OC` [GSK448459], the “%Inh” value in the test on DAPK1 is listed as 12%; in the test on DAPK2, 2%; in the test on DAPK3 it was 36%; with DCAMKL1, 5%; in the test on DCAMKL2 it was 4%; in the test with DCAMKL3, 0%. For the same compound, the “%Inh” value is reported as 0% in the test on DDR1, 12% in the test on DDR2, 32% in the test on DLK and 0% in the test on DMPK2.

With `Fc1ccc(-c2ncn(CCCN3CCOCC3)c2-c2ccccn2)cc1` [SB-211742], the “%Inh” value with DAPK1 turned out to be 17%; in the test with DAPK2 it was 0%; in the test with DAPK3, 10%; in the test on DCAMKL1 it was 12%; with DCAMKL2, 0%; in the test with DCAMKL3, 12%. Besides, the “%Inh” value amounted to 0% with DDR1, 27% with DDR2, 20% in the test with DLK and 0% with DMPK2.

With `[2H]C([2H])(c1cccc(C(F)(F)F)c1C)n1ccn2c(=O)nc(N3CCOCC3)cc12` [GSK2336394], the “%Inh” value is given as 26% in the test with DAPK1; 0% with DAPK2; 6% in the test on DAPK3; 8% with DCAMKL1; 18% in the test with DCAMKL2; 21% in the test with DCAMKL3. Also, the “%Inh” value is on record as 0% with DDR1, 0% in the test with DDR2, 10% with DLK and 0% in the test on DMPK2.

Turning to `Cl.Nc1ncnc2occ(-c3ccc(NC(=O)Nc4cc(C(F)(F)F)ccc4F)cc3)c12` [SB-707548], the “%Inh” value with DAPK1 worked out at 24%; in the test with DAPK2, 14%; with DAPK3, 14%; with DCAMKL1 it was 17%; in the test with DCAMKL2, 4%; in the test on DCAMKL3, 0%. Moreover, the “%Inh” value in the test on DDR1 is 100%; in the test on DDR2, 98.3%; in the test with DLK, 21%; with DMPK2, 24%.

On to `O=c1cc(N2CCOCC2)nc2n(Cc3cccc(F)c3)ccn12` [GSK2297430], for which the “%Inh” value with DAPK1 is recorded as 0%; in the test on DAPK2, 0%; in the test with DAPK3 it was 0%; in the test on DCAMKL1, 0%; in the test on DCAMKL2 it was 0%; with DCAMKL3, 2%. For the same compound, the “%Inh” value with DDR1 came out at 0%; with DDR2, 1%; in the test on DLK, 23%; with DMPK2, 4%.

On to `Cn1ccc2ncnc(Oc3ccc(NC(=O)Nc4ccncc4)c(Cl)c3)c21`, for which the “%Inh” value with DAPK1 amounted to 0%; in the test with DAPK2 it was 0%; with DAPK3 it was 0%; in the test with DCAMKL1, 13%; in the test with DCAMKL2, 0%; in the test with DCAMKL3, 0%. For the same compound, the “%Inh” value with DDR1 came out at 35%; in the test with DDR2, 34%; in the test on DLK, 0%; in the test with DMPK2 it was 0%.

For the compound `CN1c2ccc(CNc3ccc(F)cc3)cc2-c2c(cnn2C)S1(=O)=O`, the “%Inh” value is 11% in the test with DAPK1; 0% in the test with DAPK2; 0% in the test with DAPK3; 14% in the test on DCAMKL1; 0% with DCAMKL2; 0% in the test with DCAMKL3. The “%Inh” value is listed as 4% in the test on DDR1, 35% with DDR2, 0% in the test with DLK and 0% in the test on DMPK2.

Regarding `Cc1nnc(-c2ccc3ncc(-c4ccc(S(C)=O)cc4)n3c2)o1` (stereo not shown), the “%Inh” value with DAPK1 came out at 22%; with DAPK2 it was 0%; in the test on DAPK3 it was 0%; with DCAMKL1, 18%; with DCAMKL2 it was 0%; with DCAMKL3, 0%. Further, the “%Inh” value with DDR1 is recorded as 8%; with DDR2, 24%; in the test on DLK, 0%; in the test on DMPK2, 0%.

In the case of `NCCNS(=O)(=O)c1ccc(-c2ccnc3[nH]ccc23)cc1` [GSK977617], the “%Inh” value was 94% and 90.7% in the test on DAPK1 (1 µM); 91.4% and 86% in the test with DAPK2 (1 µM); 98.5% and 97.6% in the test with DAPK3 (1 µM); 50% and 52% in the test on DCAMKL1 (1 µM); 34% and 28% in the test on DCAMKL2 (1 µM); 58% and 39% in the test on DCAMKL3 (1 µM). For the same compound, the “%Inh” value in the test with DDR1 was 0%; in the test on DDR2 (1 µM), 12% and 8%; in the test with DLK (1 µM) it was 48% and 40%; in the test on DMPK2 (1 µM), 78% and 71%.

Consider `NS(=O)(=O)c1cccc(-c2ccc3nccc(-c4cccc(S(N)(=O)=O)c4)c3c2)c1` [GW867253], for which the “%Inh” value with DAPK1 stood at 0%; in the test with DAPK2, 0%; in the test with DAPK3, 2%; with DCAMKL1, 9%; in the test with DCAMKL2, 0%; in the test with DCAMKL3, 0%. The “%Inh” value was 0% in the test on DDR1, 23% with DDR2, 9% with DLK and 0% in the test on DMPK2.

Turning to `COc1cc2c(cc1OCCN1CCN(C)CC1)ncc1c3ccc(C#N)cc3[nH]c21`, the “%Inh” value in the test with DAPK1 came to 44%; in the test on DAPK2 it was 0%; in the test with DAPK3 it was 7%; in the test on DCAMKL1 it was 40%; in the test with DCAMKL2 it was 0%; in the test with DCAMKL3, 100%. Moreover, the “%Inh” value with DDR1 worked out at 0%; in the test on DDR2, 8%; in the test with DLK, 78%; in the test with DMPK2 it was 0%.
